# Tests used:
# Assay in all cases: Spec-seq (native PAGE EMSA with sequencing of bound and unbound); 25 mM Tris-HCl pH 7.4, 150 mM KCl, 5 mM MgCl2, 10% glycerol, 1 mM DTT, 40 ng/uL salmon sperm DNA; 400 nM Cas12a, 480 nM crRNA, 50 nM library, 37 C 1 h; native PAGE at room temperature; high values mean tight binding
# Conditions in all cases: protein: recombinant
# dAsCas12a Ultra = dAsCas12a Ultra (Acidaminococcus sp., UniProt U2UMQ6 1-1307, M537R;F870L;D908A;E993A;D1235A)
# dAsCas12a E174R = dAsCas12a E174R (Acidaminococcus sp., UniProt U2UMQ6 1-1307, E174R;D908A;E993A;D1235A);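 also: relative affinity from the bound to unbound sequence frequency ratio in Spec-seq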
# dAsCas12a S542R = dAsCas12a S542R (Acidaminococcus sp., UniProt U2UMQ6 1-1307, S542R;D908A;E993A;D1235A);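 also: relative affinity from the bound to unbound sequence frequency ratio in Spec-seq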
# d-enCas12a = d-enCas12a (Acidaminococcus sp., UniProt U2UMQ6 1-1307, E174R;S542R;K548R;D908A;E993A;D1235A)
# d-enCas12a-Ultra = d-enCas12a-Ultra (Acidaminococcus sp., UniProt U2UMQ6 1-1307, E174R;S542R;K548R;M537R;F870L;D908A;E993A;D1235A);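 also: relative affinity from the bound to unbound sequence frequency ratio in Spec-seq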
Binder,binding signal (dAsCas12a Ultra) [lnKA],binding signal (dAsCas12a E174R) [lnKA],binding signal (dAsCas12a S542R) [lnKA],binding signal (d-enCas12a) [lnKA],binding signal (d-enCas12a-Ultra) [lnKA]
TGTT (dsDNA) DNA 1: GCTATCTAGTGCTCAGTACGCACTGTGTTAGGAAACTTCTGGCAGGACCAGGTCATGAGATCGGAAGAGCACACGTCTGAACTCCAGTCA DNA 2: TGACTGGAGTTCAGACGTGTGCTCTTCCGATCTCATGACCTGGTCCTGCCAGAAGTTTCCTAACACAGTGCGTACTGAGCACTAGATAGC RNA: AAUUUCUACUCUUGUAGAUAGGAAACUUCUGGCAGGACC,-7.9,-8.41,-7.82,-3.23,-0.889
ATAT (dsDNA) DNA 1: GCTATCTAGTGCTCAGTACGCACTGATATAGGAAACTTCTGGCAGGACCAGGTCATGAGATCGGAAGAGCACACGTCTGAACTCCAGTCA DNA 2: TGACTGGAGTTCAGACGTGTGCTCTTCCGATCTCATGACCTGGTCCTGCCAGAAGTTTCCTATATCAGTGCGTACTGAGCACTAGATAGC RNA: AAUUUCUACUCUUGUAGAUAGGAAACUUCUGGCAGGACC,,-8.59,-8.38,-5.63,-3.33
TTGT (dsDNA) DNA 1: GCTATCTAGTGCTCAGTACGCACTGTTGTAGGAAACTTCTGGCAGGACCAGGTCATGAGATCGGAAGAGCACACGTCTGAACTCCAGTCA DNA 2: TGACTGGAGTTCAGACGTGTGCTCTTCCGATCTCATGACCTGGTCCTGCCAGAAGTTTCCTACAACAGTGCGTACTGAGCACTAGATAGC RNA: AAUUUCUACUCUUGUAGAUAGGAAACUUCUGGCAGGACC,-7.79,-7.77,-7.47,-4.47,-1.69
ACCT (dsDNA) DNA 1: GCTATCTAGTGCTCAGTACGCACTGACCTAGGAAACTTCTGGCAGGACCAGGTCATGAGATCGGAAGAGCACACGTCTGAACTCCAGTCA DNA 2: TGACTGGAGTTCAGACGTGTGCTCTTCCGATCTCATGACCTGGTCCTGCCAGAAGTTTCCTAGGTCAGTGCGTACTGAGCACTAGATAGC RNA: AAUUUCUACUCUUGUAGAUAGGAAACUUCUGGCAGGACC,,-8.9,-7.8,-5.41,-2.23
ACCA (dsDNA) DNA 1: GCTATCTAGTGCTCAGTACGCACTGACCAAGGAAACTTCTGGCAGGACCAGGTCATGAGATCGGAAGAGCACACGTCTGAACTCCAGTCA DNA 2: TGACTGGAGTTCAGACGTGTGCTCTTCCGATCTCATGACCTGGTCCTGCCAGAAGTTTCCTTGGTCAGTGCGTACTGAGCACTAGATAGC RNA: AAUUUCUACUCUUGUAGAUAGGAAACUUCUGGCAGGACC,,-8.92,-6.94,-4.21,-0.992
ATAG (dsDNA) DNA 1: GCTATCTAGTGCTCAGTACGCACTGATAGAGGAAACTTCTGGCAGGACCAGGTCATGAGATCGGAAGAGCACACGTCTGAACTCCAGTCA DNA 2: TGACTGGAGTTCAGACGTGTGCTCTTCCGATCTCATGACCTGGTCCTGCCAGAAGTTTCCTCTATCAGTGCGTACTGAGCACTAGATAGC RNA: AAUUUCUACUCUUGUAGAUAGGAAACUUCUGGCAGGACC,,-8.88,-8.31,-5.6,-3.31
AGGG (dsDNA) DNA 1: GCTATCTAGTGCTCAGTACGCACTGAGGGAGGAAACTTCTGGCAGGACCAGGTCATGAGATCGGAAGAGCACACGTCTGAACTCCAGTCA DNA 2: TGACTGGAGTTCAGACGTGTGCTCTTCCGATCTCATGACCTGGTCCTGCCAGAAGTTTCCTCCCTCAGTGCGTACTGAGCACTAGATAGC RNA: AAUUUCUACUCUUGUAGAUAGGAAACUUCUGGCAGGACC,,-8.84,-8.44,-5.86,-3.51
TTGG (dsDNA) DNA 1: GCTATCTAGTGCTCAGTACGCACTGTTGGAGGAAACTTCTGGCAGGACCAGGTCATGAGATCGGAAGAGCACACGTCTGAACTCCAGTCA DNA 2: TGACTGGAGTTCAGACGTGTGCTCTTCCGATCTCATGACCTGGTCCTGCCAGAAGTTTCCTCCAACAGTGCGTACTGAGCACTAGATAGC RNA: AAUUUCUACUCUUGUAGAUAGGAAACUUCUGGCAGGACC,-7.84,-8.2,-7.64,-5.22,-2.4
